Out of some 1,900 compounds screened, about 1,200 (63%) were called active.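 Rule for the calls: active = mean activation above the mean of solvent-only control wells plus 3 SD (cut at about 22% in these data); inactive = the rest.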 The set was probably picked from earlier hits. The entries come from a sample that favours actives as a whole.

The nature of this test: frataxin GAA30 reporter activation – cell-based, luminescence, HEK293, lucGAA30, triplicate, counter-screen for GAA850 frataxin promoter activator project, confirmation (AID 588350).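 Note: counterscreen of GAA850 promoter hits where activity marks nonselective or luminescence artifacts.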 As to conditions: HEK293 lucGAA30 FXN promoter luciferase, 24 h; at 6 µM; active compounds read high. (The purpose of a counterscreen is to sort out artefacts and off-target activity.)
Take `CC(C)(C)c1ccc(OC(=O)N2CCCCC2)cc1`: the activation was 101% (active).

(Values after PubChem BioAssay AID588350 (The Scripps Research Institute Molecular Screening Center, 2011).)
